Sampled rows, rich in hits. Any-hit rate of the full collection: about 3.8%.
CBFb-RUNX1 inh: qHTS Assay for Compounds Blocking the Interaction Between CBF-beta and RUNX1 for the Treatment of Acute Myeloid Leukemia; Runt-related transcription factor 1 (Homo sapiens) + Core-binding factor subunit beta …; AlphaScreen CBFb-His/RUNX1-biotin binding, biochemical; Potency, µM (top dose mostly 59.8 µM), for the others: at the top dose activity, negative = inhibition, hits mostly inhibitors; 230,000 tested, under 10 active; AID 1477, 2009; further: % of control where 0% means no effect
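Proteins preincubated together for 20 min at RT before compound addition; 15 min later, nickel and streptavidin beads were added and left 90 min prior to AlphaScreen measurement.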
PLK1 PBD inh: qHTS for Inhibitors of PLK1-PDB (polo-like kinase 1 - polo-box domain): Primary Screen; 360,000 compounds, 2.8% hits; Serine/threonine-protein kinase PLK1 (Homo sapiens), P53350; Plk1 PBD binding of FITC phosphopeptide, fluorescence polarization; Potency, µM, inactives show max response, negative = inhibition, usual class: inhibitors; further: potency means the concentration at half of the fitted maximal effect; series mostly up to about 57 µM; on the % scale 0 is the no-effect control and ±100 the full control effect; nearly all actives have a fitted effect of over 65% in size
hERG WT inh: qHTS for Inhibitors of KCHN2 3.1: Wildtype qHTS. Voltage-gated inwardly rectifying potassium channel KCNH2 (Homo sapiens), Q12809. U2OS, BacMam KCNH2, thallium flux FluxOr; active compounds read low. activity change, % at 1.84 µM. 340,000 compounds, 0.37% hits. AID 720551, 2013;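 active means maximum activity change below -70%; inconclusive means maximum activity change between -70% and -50%; inactive means maximum activity change above -50%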; further: on the % scale 0 is the no-effect control and ±100 the full control effect
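U2OS cells were transduced with wild-type KCNH2 virus (2.03 x 10^8 / mL) for 4 h at room temperature, then cultured overnight at 37 C. Thallium flux was read with FluxOr dye. Rate constants were normalized to DMSO controls.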
MBNL1 CUG block: qHTS Assay for Inhibitors of MBNL1-poly(CUG) RNA binding | Muscleblind-like protein 1 (Homo sapiens), Q9NR56 | TR-FRET MBNL1-His/biotin-(CUG)12 binding, 665/545 ratio | Potency, µM (series often up to 57.5 µM), for inactives: at the top dose activity change, negative = inhibition, usual class: inhibitors | 280,000 compounds, 0.036% hits; active means well fitted inhibition curve with a large enough effect in the signal ratio, with a control signal flat, not every such curve was filed as active; inconclusive means small, poorly fitted or top-dose-only effect, or effect the other way, or a change in a side signal; inactive means no such curve, though single readings can be large or run the other way; the % refers to the signal ratio; further: potency means the concentration at half of the fitted maximal effect; on the % scale 0 is the no-effect control and ±100 the full control effect
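TR-FRET between His-tagged MBNL1 and biotin-(CUG)12 RNA, detected with Tb anti-His antibody (0.055 ng/ul) and streptavidin-XL665 (5 nM), 60 min at room temperature. Compounds titrated 92 nM to 58 uM; 665/545 nm ratio normalized to buffer and complex controls.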
KCNH2 3.1 block: qHTS for Inhibitors of KCHN2 3.1: Mutant qHTS | AID 720553, 2013 | 340,000 compounds, 0.95% hits | U2OS KCNH2 3.1, thallium flux FluxOr; active compounds read low | activity change, % (tested at about 1.8 µM) | Potassium voltage-gated channel subfamily H member 2, brain isoform KCNH2 3.1 (human);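 active means maximum activity change below -70%; inconclusive means maximum activity change from -70% to -50%; inactive means maximum activity change above -50%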;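 further: thallium influx rate constant from kinetic fluorescence after stimulation buffer; on the % scale 0 is the no-effect control and ±100 the full control effect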
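Steps: virus added to U2OS suspension (4 h, RT, dark); medium with 10% FBS added, cells plated, 37 C overnight; FluxOr/Red40 loading buffer 45 min RT; stimulation buffer, 2 min kinetic read; rate constant normalized.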
VDR inh: Inhibitors of the vitamin D receptor (VDR): qHTS | VDR-SRC2-3 peptide fluorescence polarization, 2 h | 400,000 compounds, 0.93% hits | Potency, µM, for inactives: max response, negative = inhibition, most hits filed as inhibitors | AID 504847, 2011 | Vitamin D3 receptor (Homo sapiens), P11473; further: potency means the concentration at half of the fitted maximal effect; on the % scale 0 is the no-effect control and ±100 the full control effect
Target sequence (P11473 whole entry, looked up): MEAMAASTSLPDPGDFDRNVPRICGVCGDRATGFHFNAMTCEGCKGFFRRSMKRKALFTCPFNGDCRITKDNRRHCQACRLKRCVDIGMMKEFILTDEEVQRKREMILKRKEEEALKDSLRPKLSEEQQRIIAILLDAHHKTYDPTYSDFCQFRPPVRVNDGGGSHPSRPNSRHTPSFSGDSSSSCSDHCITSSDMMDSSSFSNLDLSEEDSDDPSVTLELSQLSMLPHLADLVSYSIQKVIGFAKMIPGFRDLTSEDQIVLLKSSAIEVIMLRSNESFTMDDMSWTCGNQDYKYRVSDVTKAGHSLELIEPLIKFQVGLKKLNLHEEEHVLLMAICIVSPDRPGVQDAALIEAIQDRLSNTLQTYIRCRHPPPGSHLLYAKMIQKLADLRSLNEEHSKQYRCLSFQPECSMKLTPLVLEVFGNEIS
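Reagent solutions, kept cold and dark, are dispensed first; compounds are then pinned in at 23 nl, plates briefly spun, and incubated 2 h at ambient temperature. Inhibition of VDR–SRC2-3 peptide binding is read by fluorescence polarization.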
* marks the source's active call; other numbers are inactive results; i = inactive; ? = inconclusive; . = not tested or not shown; + = active, no number; [ ] = another dose, or the depositor's remark. Unless noted, the call rests on the fitted dose curve; in most records, active means well fitted curve in the direction sought with a large enough effect; inconclusive means small, poorly fitted or top-dose-only effect, or another doubt; inactive means no such curve, though single readings can be large; an effect the other way counts as inactive or inconclusive.

SMILES	CBFb-RUNX1 inh	PLK1 PBD inh	hERG WT inh	MBNL1 CUG block	KCNH2 3.1 block	VDR inh
Cc1nc2c3ccccc3nc(NNC(=O)CCC(=O)N3CCN(c4cccc(C(F)(F)F)c4)CC3)n2n1	.	.	.	.	.	-5%
CCc1ccc(OCC(=O)N(Cc2ccco2)Cc2ccccc2Cl)cc1	.	.	.	.	.	14%
Cc1ccc(O)c(N=NC2=C(O)CC(C)(C)CC2=O)c1	-24%	6%	-1	.	-30	9%
O=C(CSC1=NS(=O)(=O)c2cc(F)ccc2N1)Nc1ccccc1	.	-10%	0	.	4	-8%
COc1ccccc1C=C1SC(=S)NC1=O	.	27µM*	-10	.	7	-28%
CCNc1ncc2nc(C)c(=O)n(CCc3ccccc3)c2n1	.	.	.	.	.	-5%
CCCC(=O)Nc1sc(Cc2ccccc2)c(C)c1C(N)=O	3%	5.3µM*	-16	0%	-3	?
O=C(CCC(=O)Nc1ccc(F)cc1)N/N=C/c1ccc(O)cc1O	-17%	-16%	i	18%	-4	17%
S=C(NCCc1ccccc1)N1CCN(C23CC4CC(CC(C4)C2)C3)CC1	-9%	-11%	-6	.	-88*	-20%
O=C(O)c1ccc2c(=O)n3c(nc2c1)/C(=C/c1cccc(Cl)c1Cl)CC3	.	0%	6	16%	-7	11%
Cc1ccc(C)c(NC(=O)CCC(=O)N/N=C/c2cc([N+](=O)[O-])ccc2O)c1	-23%	38µM*	2	?	10	1%
CCn1c(=O)c(=O)[nH]c2cc(C(=O)NC3CCCC3)ccc21	6%	30µM*	3	-1%	26	?
Cc1cccc(-n2c(N)c(-c3nc4ccccc4n3C)c3nc4ccccc4nc32)c1	10%	0%	-134*	0%	-96*	-4%
COc1ccc(C(=O)OCC(=O)Nc2ncc([N+](=O)[O-])s2)cc1OC	.	9.5µM*	1	.	1	?
CN(c1ncnc2c1c(-c1ccccc1)cn2-c1ccc(F)cc1)C1CCCCC1	.	.	.	.	.	14%
CCOc1ccc(-c2nonc2NC(=O)c2oc3ccc(F)cc3c2C)cc1	.	.	.	.	.	13%
CCCCN(C)CCCNC(=O)C1CCC(CNS(=O)(=O)c2c(C)cc(C)cc2C)CC1 (centres undefined)	.	21µM*	-26	-8%	-77*	?
C=COC(=O)/C=C/C	9%	.	.	.	.	-2%
Cc1c(-c2ccccc2)nc2ccccc2c1C(=O)Oc1ccc([N+](=O)[O-])cc1	-2%	-3%	-87*	7%	-77*	6%
Cc1ccc(S(=O)(=O)/N=C2\C=C(NS(=O)(=O)c3ccccc3)C(=O)c3ccccc32)cc1	.	15µM*	-4	.	-6	?
COc1ccc(NS(=O)(=O)c2ccc(N3CCOCC3)c(NC(=O)C(C)C)c2)cc1	5%	-1%	-6	-6%	2	-12%
COc1ccc(CN/C(C)=C(/C#N)C(N)=O)cc1OC	1%	27µM*	-3	-2%	2	?
CNc1ccnc(-c2ccccc2C(F)(F)F)n1	.	.	.	.	.	8%
COc1cccc(/C=N/NC(=O)C(=O)N/N=C/c2cccc(OC)c2OC)c1OC	-19%	-11%	-9	-3%[11.5 µM]	2	-9%
Cc1cc(C)n(-c2cc(N3CCN(S(=O)(=O)c4ccc(Br)cc4)CC3)ccc2[N+](=O)[O-])n1	-27%	2%	-2	6%	-81*	-17%
SMILES	CBFb-RUNX1 inh	PLK1 PBD inh	hERG WT inh	MBNL1 CUG block	KCNH2 3.1 block	VDR inh
CC1(C)CC(=O)C2=C(C1)NC(SCC(N)=O)=C(C#N)C21CCCCC1	3%	-17%	7	-10%	0	1%
Cc1cccc(NC(=O)c2ccccc2Br)n1	-2%	27µM*	-6	6%	-13	-12%
CN(C)c1ccc(NC(=O)CN2CCN(CC(=O)Nc3ccc(Br)cc3)CC2)cc1	.	.	.	.	.	3%
OC(COC(c1ccc(Cl)cc1)c1ccc(Cl)cc1)CN1CCN(c2ccccn2)CC1 (centres undefined)	-19%	-6%	+	0%	-99*	2%
CCOC(=O)c1c(N2C(=O)C=CC2=O)sc(C)c1C	6%	5.3µM*	-12	-5%	3	-95%
Cn1c(=O)c2c(-c3ccc(Cl)cc3)n(Cc3ccc(Cl)cc3)cc2n(C)c1=O	.	.	.	.	.	-2%
COc1c(Cl)cc(Cl)cc1CNCCSc1nnnn1C	.	.	.	.	.	1%
CCn1cc(C(=O)Nc2ccc(F)c(F)c2)cn1	3%	-4%	-4	-5%	-88*	7%
O=C(Nc1ccccc1)Nc1ccc2nnsc2c1	4%	30µM*	1	-18%	-4	-26%
O=S(=O)(c1ccc2c(c1)OCCO2)N1CCN(CCc2ccccc2)CC1	.	.	.	.	.	-14%
O=C(O)c1cccc(NC(=O)c2cn(-c3ccccc3)nc2-c2ccncc2)c1	-1%	24µM*	.	0%	1	-10%
O=C(CS(=O)(=O)c1ccccc1)Nc1nnc(Cc2ccccc2)s1	.	13µM*	1	3%	8	0%
COc1ccc2nc(-c3cccc(N)c3)[nH]c2c1	-2%	-4%	8	?	7	-4%
Cc1c(-c2ccccc2)oc2c(C(=O)N3CCN(c4ccc([N+](=O)[O-])cc4)CC3)cccc2c1=O	-4%	2%	-103*	54%	-71*	-12%
Cc1nonc1NC(=O)CSc1nnc(-c2ccoc2C)n1CC(C)C	1%	-3%	0	-1%	11	-13%
CC(/C=N/NC(=O)CN1CCN(Cc2ccc(Cl)cc2)CC1)=C\c1ccco1	1%	-8%	-29	16%	-74*	-3%
Cc1cccn2c(=O)c(/C=C(\C#N)C(=O)NC3CCS(=O)(=O)C3)c(N3CC(C)OC(C)C3)nc12 (centres undefined)	0%	1%	-6	.	0	-2%

Compound activity from PubChem BioAssay.
